Measurements reported in PubChem BioAssay AID1637 (Sanford-Burnham Center for Chemical Genomics, 2009).
The campaign covered roughly 3,700 compounds. Fewer than 10 were called active. Not all results are given here. Values without a mark were called inactive. No rule for the calls is given here.

Test: NMR binding screen, influenza A RNA promoter, Kd (AID 1637)
Settings: NMR binding to influenza A RNA promoter
In the case of `O=C(c1ccncc1)c1ccc(Br)cc1`, the Kd is reported as greater than 4 mM.
Work on `Cc1cc(OC(=O)c2ccco2)c([N+](=O)[O-])c(=O)[nH]1` yielded a Kd greater than 4 mM.
`OCc1cccc2c1OCCO2` gave a Kd greater than 4 mM.
For `O=C(O)CSCc1ccc(Cl)cc1`, the Kd was greater than 4 mM.
With `O=C(O)c1ccc2snnc2c1` the Kd was greater than 4 mM.
For `NC(=O)CC(=O)NC12CC3CC(CC(C3)C1)C2`, the Kd was greater than 4 mM.
For `CC(=O)Nc1cccc(NC(=O)c2cccnc2)c1`, the Kd was greater than 4 mM.
For `NCc1c[nH]c2ccccc12`, the Kd was greater than 4 mM.
`NS(=O)(=O)c1ccc(NC(=O)C2CC2)cc1` gave a Kd greater than 4 mM.
`NC(=S)CN1CCCC1=O` gave a Kd greater than 4 mM.
With `CCc1cc2c(SCC(=O)O)ncnc2s1` the Kd was greater than 4 mM.
In the case of `COc1cccc(N2CCNCC2)c1`, the Kd is reported as greater than 4 mM.
Work on `COc1c(O)cc2c(c1O)[C@H]1O[C@H](CO)[C@@H](O)[C@H](O)[C@@H]1OC2=O` yielded a Kd greater than 4 mM.
For `CCN1CCn2c1nc(N1CCOCC1)nc2=O`, the Kd was greater than 4 mM.
For `CC1=NN(c2ccc(C)cc2)C(=O)C1`, the Kd was greater than 4 mM.
For `NC(=O)NC1C=CS(=O)(=O)C1` (stereo not given), the Kd was greater than 4 mM.
For `Nc1cccc(NC(=O)c2cccs2)c1`, the Kd was greater than 4 mM.
Molecule `Cc1cccc(N2C(=O)CC(=O)NC2=O)c1` has a Kd greater than 4 mM.
For `Cc1ccc(SCc2cc(=O)n3[nH]cnc3n2)cc1`, the Kd was greater than 4 mM.
With `COc1ccc(S(=O)(=O)N2CCOCC2)cc1C(C)C` the Kd was greater than 4 mM.
Work on `Cc1[nH]c2ccccc2c1C(=O)CSc1ncn[nH]1` yielded a Kd greater than 4 mM.
`COCCOc1nc2ccccc2nc1C` gave a Kd greater than 4 mM.
`NC(=O)CSc1ccc(Br)cc1` gave a Kd greater than 4 mM.
Molecule `Nc1cc(=O)[nH]c(SCC(=O)Nc2nccs2)n1` has a Kd greater than 4 mM.
Work on `Cc1c(O)c(O)cc2c1CC=C1[C@@]2(C)CC[C@@]2(C)C3C[C@](C)(C(=O)O)CC[C@]3(C)CC[C@]12C` (stereo not given in full) yielded a Kd greater than 4 mM.
`CC1(c2ccncc2)NC(=O)NC1=O` (stereo not given) gave a Kd greater than 4 mM.
In the case of `O=C1CSC(=Nc2ccccc2[N+](=O)[O-])N1`, the Kd is reported as greater than 4 mM.
For `CCc1ccccc1NC(=O)c1cnccn1`, the Kd was greater than 4 mM.
For `Cc1c(/C=N\n2cnnc2)c2ccccc2n1C`, the Kd was greater than 4 mM.
With `CCN1CCC(NC2CCC(O)CC2)CC1` (stereo not given) the Kd was greater than 4 mM.
Work on `Cc1nnsc1C(=O)O` yielded a Kd greater than 4 mM.
Work on `CSc1nc(=O)[nH]c2c1CCC2` yielded a Kd greater than 4 mM.
Molecule `Cc1ccc(/C=C2/C(=O)N=C(N)N2C)s1` has a Kd greater than 4 mM.
Work on `Cc1cc(CN2C(=O)c3ccccc3C2=O)on1` yielded a Kd greater than 4 mM.
With `Cc1c(N=Cc2ccco2)c(=O)n(-c2ccccc2)n1C` the Kd was greater than 4 mM.
With `Cc1nc2[nH]onc2c2nccc(=O)c12` the Kd was greater than 4 mM.
For `COc1ccc(/C=C2\SC(N)=NC2=O)cc1`, the Kd was greater than 4 mM.
`CC(C)C(C)/C=C/C(C)[C@H]1CCC2C3=CCC4CC(=O)CC[C@]4(C)C3CC[C@@]21C` (stereo not given in full) gave a Kd greater than 4 mM.
Work on `CSc1ncc(C(=O)O)n1Cc1ccccc1` yielded a Kd greater than 4 mM.
For `COc1ccc(-c2c(OC)c3c(OC)c4c(cc3oc2=O)OC(C)(C)C=C4)cc1`, the Kd was greater than 4 mM.
`O=C(NCc1cccc(Cl)c1)c1cnccn1` gave a Kd greater than 4 mM.
Work on `CSc1ccc(C(=S)N2CCN(C)CC2)cc1` yielded a Kd greater than 4 mM.
`CS/C(N)=C\C(C)=O` showed a Kd greater than 4 mM.
Molecule `O=C(O)CCCNC(=O)c1ccccc1C(=O)O` has a Kd greater than 4 mM.
In the case of `CCCC(=O)N1CCSCC1`, the Kd is reported as greater than 4 mM.
For `COC(=O)c1nc(-c2ccccc2)oc1N(C)C`, the Kd was greater than 4 mM.
With `CNS(=O)(=O)c1cccs1` the Kd was greater than 4 mM.
`Cc1ccc(S(=O)(=O)CC(=O)N(C)C)cc1` showed a Kd greater than 4 mM.
Molecule `c1cc2n(c1)CCNC2c1ccncc1` (stereo not given) has a Kd greater than 4 mM.
With `CC1=C/C(=C\c2c(O)[nH]c(=O)[nH]c2=O)C(C)=N1` the Kd was greater than 4 mM.
Molecule `CC(C)=NNC(=O)C(=O)NC(C)(C)C` has a Kd greater than 4 mM.
`NCc1ccc(-c2ccccn2)s1` gave a Kd greater than 4 mM.
In the case of `OC12C=CC(CC1)CC2`, the Kd is reported as greater than 4 mM.
`O=C(Nc1cccnc1)N1CCOCC1` showed a Kd greater than 4 mM.
Work on `CC(=O)c1c(O)c(C)c(O)c2c1OC1=CC(=O)C(C(C)=O)C(=O)C12C` (stereo not given) yielded a Kd greater than 4 mM.
Work on `Nc1cc(=O)[nH]c(=S)n1-c1ccc(F)cc1` yielded a Kd greater than 4 mM.
For `Cn1nnc2cc(C(=O)Nc3cccnc3)ccc21`, the Kd was greater than 4 mM.
With `CC1(C)CC2(C)N(N)C(=O)CN2C(=S)N1` (stereo not given) the Kd was greater than 4 mM.
With `Cn1c(O)c(/C=C2\C=CC=N2)c(=O)[nH]c1=O` the Kd was greater than 4 mM.
`Cc1ccc(CN2C3=NC(=O)CN3c3ccccc32)cc1` showed a Kd greater than 4 mM.
`CC1(C)Cc2nc(N3CCOCC3)c(C#N)cc2CO1` showed a Kd greater than 4 mM.
Molecule `Nc1ncnc(Nc2ccccc2C(F)(F)F)n1` has a Kd greater than 4 mM.
With `Cc1cc(C)n(S(=O)(=O)c2cc(C)c(C)cc2C)n1` the Kd was greater than 4 mM.
`O=C1c2cccnc2C(=O)N1Cc1ccc2c(c1)OCO2` showed a Kd greater than 4 mM.
Molecule `Cc1cc(N2C(=O)CCC2=O)n(-c2ccccc2)n1` has a Kd greater than 4 mM.
`CCCN1CCC(N2CCC(O)CC2)CC1` gave a Kd greater than 4 mM.
`O=S1(=O)NC(=NCc2ccco2)c2ccccc21` gave a Kd greater than 4 mM.
Molecule `O=P(c1ccccc1)(c1ccccc1)C1CCOCC1` has a Kd greater than 4 mM.
With `CC(C)(C)NC(=O)CN1C(=O)c2ccccc2S1(=O)=O` the Kd was greater than 4 mM.
For `CCCCN1C(=O)C2CC/C(=N/O)CC2C1=O` (stereo not given), the Kd was greater than 4 mM.
`COc1ccc2c(c1)c1n[nH]c(=S)nc1n2C` gave a Kd greater than 4 mM.
`O=C(O)c1cccc2c1OCCCO2` showed a Kd greater than 4 mM.
Molecule `C=C(C)[C@@H]1CC[C@]2(CO)CC[C@]3(C)[C@H](CCC4[C@@]5(C)CC[C@H](O)C(C)(C)C5CC[C@]43C)C12` (stereo not given in full) has a Kd greater than 4 mM.
Work on `NC(=O)c1ccc(NC(=O)C2CC2)cc1` yielded a Kd greater than 4 mM.
In the case of `C[C@@H]1OC(O[C@H]2[C@H](OC(=O)[C@]34CCC(C)(C)CC3C3=CCC5[C@@]6(C)CC[C@H](OC7O[C@@H](C)[C@H](O[C@@H]8OC[C@@H](O)[C@H](O)[C@H]8O)[C@@H](O)[C@H]7O)C(C)(C)C6CC[C@@]5(C)[C@]3(C)CC4O)OC[C@H](O)[C@H]2O)[C@H](O)[C@H](O)[C@H]1O[C@@H]1O[C@H](CO)[C@@H](O)[C@H](O)[C@H]1O` (stereo not given in full), the Kd is reported as greater than 4 mM.
`CC1=NN2C(=N)/C(=C\c3cccs3)C(=O)N=C2S1` showed a Kd greater than 4 mM.
`Cn1c(=O)n(C)c2cc(C(N)=O)ccc21` showed a Kd greater than 4 mM.
For `CN1C(=O)C2CC=C(Cl)CC2C1=O` (stereo not given), the Kd was greater than 4 mM.
With `C(=N\c1nccs1)/c1cccnc1` the Kd was greater than 4 mM.
For `COC(=O)Nc1nnc(-c2ccncc2)s1`, the Kd was greater than 4 mM.
With `COC[C@]12CN(C=O)C3[C@@H]4[C@H](OC)C1[C@]3(C1CC3(O)C(OC)C(O)C4(OC(C)=O)C1C3OC(=O)c1ccccc1)[C@@H](OC)C[C@H]2O` (stereo not given in full) the Kd was greater than 4 mM.
For `CC(C)(C)CC(=O)NNC(=O)c1cnccn1`, the Kd was greater than 4 mM.
`Nc1ncnc(NCc2cccnc2)c1[N+](=O)[O-]` showed a Kd greater than 4 mM.
In the case of `CC(=O)c1cccc(N=C2NC(=O)CS2)c1`, the Kd is reported as greater than 4 mM.
`COc1ccc(-c2coc3c(OC)c(OC)cc(OC)c3c2=O)cc1` showed a Kd greater than 4 mM.
`Cc1ccc(-c2nn3c(C)nnc3s2)cc1N` showed a Kd greater than 4 mM.
`Nc1cc(=O)[nH]c(=O)n1Cc1ccco1` showed a Kd greater than 4 mM.
Work on `CN1C(=O)/C(=C/c2ccc(O)cc2O)SC1=S` yielded a Kd greater than 4 mM.
For `Cc1ccccc1C(=O)Nn1cnnc1`, the Kd was greater than 4 mM.
`CS(=O)(=O)c1ccccc1C(=O)Nc1nccs1` showed a Kd greater than 4 mM.
`Cn1nc(C(=O)N2CCCC2)c2ccccc2c1=O` gave a Kd greater than 4 mM.
`O=C(CC1SC(=O)NC1=O)Nc1nccs1` (stereo not given) showed a Kd greater than 4 mM.
`CC1=NNC(=O)C1CCc1ccncc1` (stereo not given) gave a Kd greater than 4 mM.
Work on `NS(=O)(=O)c1ccccc1Cl` yielded a Kd greater than 4 mM.
`CC(=O)Nc1ccc(S(=O)(=O)N(C)C)cc1` gave a Kd greater than 4 mM.
For `Cc1occc1C(=O)NCc1ccccn1`, the Kd was greater than 4 mM.
Molecule `O=c1[nH]cc(NCc2ccccc2)c(=O)[nH]1` has a Kd greater than 4 mM.
`O=C(Nc1cccc2cccnc12)c1cccnc1` showed a Kd greater than 4 mM.
With `CN(C)c1nc(N2CCOCC2)c2cnn(C)c2n1` the Kd was greater than 4 mM.
`Cc1ccc(SCc2nc(-c3ccncc3)no2)cc1` gave a Kd greater than 4 mM.
For `COc1ccc(-c2c(O)c3c(OC)c4c(cc3oc2=O)OC(C)(C)CC4)cc1`, the Kd was greater than 4 mM.
Molecule `CC(=O)N1CCN(S(=O)(=O)c2ccccc2)CC1` has a Kd greater than 4 mM.
For `Nc1ccc(-n2cccc2)cc1`, the Kd was greater than 4 mM.
With `c1cnc(N2CCNCC2)nc1` the Kd was greater than 4 mM.
Work on `CN(C)S(=O)(=O)NCc1ccc2c(c1)OCO2` yielded a Kd greater than 4 mM.
For `NC(=O)C1CCN(C(=O)c2ccccc2)CC1`, the Kd was greater than 4 mM.
With `COc1cccc(/C=C/C(=O)O)c1C(C)C` the Kd was greater than 4 mM.
`Cc1cc(C)n(CCCC(=O)O)n1` showed a Kd greater than 4 mM.
With `Cc1ccn(S(=O)(=O)c2ccc(F)cc2)n1` the Kd was greater than 4 mM.
With `Cc1cc(=O)n2ncn(Cc3ccccc3)c2n1` the Kd was greater than 4 mM.
For `Cc1ccccc1NC(=O)C1CC(=O)N=C(N)S1` (stereo not given), the Kd was greater than 4 mM.
With `O=C(NCc1ccccc1Br)c1ccco1` the Kd was greater than 4 mM.
With `CCOC(=O)C1CCNCC1` the Kd was greater than 4 mM.
Work on `O=C(O)C1NCCc2ccccc21` (stereo not given) yielded a Kd greater than 4 mM.
Work on `COc1cc(C)c(S(=O)(=O)N2CCN(C)CC2)cc1C` yielded a Kd greater than 4 mM.
